This passage reports inhibition results from PubChem BioAssay AID2057 (The Scripps Research Institute Molecular Screening Center, 2009).

Structures are written as SMILES. About 2,100 (0.66%) of roughly 320,000 compounds were called active. The sample holds actives, similar compounds and a random draw of the others, so the mix is not that of the screen. Unmarked numbers belong to inactive results.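 How the source made its calls: active means inhibition above the mean inhibition of all tested compounds plus 3 SD, set per campaign (cut at about 40% in these data); inactive means the rest.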

The target in this assay is Induced myeloid leukemia cell differentiation protein Mcl-1 (Homo sapiens) (UniProt Q07820). Description: inhibitors of MCL1 binding to BIM-BH3, primary screen, biochemical, fluorescence polarization (AID 2057).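 Further: 0% = DMSO wells and 100% = unlabeled Bim-BH3 peptide control; higher means more loss of mP so more displacement of Bim peptide.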 The settings on record: GST-MCL1 / FITC-Bim-BH3 fluorescence polarization; at 10.9 µM; stronger effect = higher value. In general terms: In fluorescence polarisation assays a small probe gives low polarisation when free and higher when bound to something large.
Induced myeloid leukemia cell differentiation protein Mcl-1 (Homo sapiens), sequence (Q07820 whole entry, looked up): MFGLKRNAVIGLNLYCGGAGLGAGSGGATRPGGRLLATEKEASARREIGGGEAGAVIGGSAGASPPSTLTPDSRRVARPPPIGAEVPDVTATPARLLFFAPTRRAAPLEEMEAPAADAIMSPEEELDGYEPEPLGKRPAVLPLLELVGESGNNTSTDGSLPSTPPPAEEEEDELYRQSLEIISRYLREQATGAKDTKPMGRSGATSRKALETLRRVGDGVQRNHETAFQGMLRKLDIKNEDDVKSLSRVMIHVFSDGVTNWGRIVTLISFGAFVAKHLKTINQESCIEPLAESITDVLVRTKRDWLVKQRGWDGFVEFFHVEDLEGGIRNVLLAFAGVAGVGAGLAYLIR
Broadly, the inhibition is the relative decrease from the control value, in per cent. Turning to `Oc1ccc(C2Nc3cccc4cccc(c34)N2)cc1`, the inhibition is 26.6%.
Regarding `CC1(C)Cc2c(C#N)c(SCc3nc4ccccc4[nH]3)nc(N3CCOCC3)c2CO1`, the inhibition is 3.45%.
As for `CCOc1cc(NC(=S)NCCCOC)c(OCC)cc1NC(=O)c1ccco1`, the figure is 9.31%.
As for `CCCCC(NS(=O)(=O)c1ccc(C)cc1)C(=O)Oc1ccc2c3c(c(=O)oc2c1)CCC3` (stereo unspecified), the inhibition is 1.03%.
As for `Cc1[nH]c2ccccc2c1C(=O)CN1CCCC(C)C1` (stereo unspecified), the figure is -7.18%; as for `COc1ccc2nc(SCc3ccccc3)nc(C)c2c1`, 1.99%; as for `COc1ccc(NC(=O)c2cc(-c3ccc(C)o3)nc3ccccc23)cc1`, 22.5%.
The figure for `Clc1ccccc1CSc1nnc(-c2ccco2)c(-c2ccco2)n1` is 79.9% (active); for `Cc1cc(C)n2nc(C(=O)N(C)C(c3ccccc3)c3ccccc3)nc2n1` it is -7.96%; for `CCN(CC(=O)NCC(=O)Nc1cccc(C)c1C)Cc1ccccc1` it is -6.88%.
The figure for `O=C(NCc1cccnc1)C12CC3CC(CC(C3)C1)C2` is 3.8%; for `Cn1ccs/c1=N\S(=O)(=O)c1ccc(C(C)(C)C)cc1` it is 5.09%; for `COc1ccc(C2/C=C\CN(S(=O)(=O)c3cccs3)CC(=O)N2Cc2ccc(F)cc2)cc1` (stereo unspecified) it is 3.81%.
With `COc1ccc(CNc2nnnn2C)cc1`, the inhibition was 2.94%.
As for `COc1ccc2oc(=O)c(C(=O)NCc3ccccn3)cc2c1`, the figure is 0.27%; as for `O=C(COC(=O)c1ncc(Cl)c(Cl)c1Cl)NNC(=O)c1ccccc1`, 5.89%.
Consider `CNC(=O)N1c2ccccc2C=Cc2ccccc21`, for which the inhibition was -1.86%.
In the case of `COc1ccc(OCC(=O)NCCS(=O)(=O)N2CCN(c3ccc(F)cc3)CC2)cc1`, the inhibition is 2.8%.
As for `CCC(C)(C)NC(=O)c1cc([N+](=O)[O-])ccc1N1CCCCC1`, the figure is -1.47%; as for `COCCNC(=O)Nc1ccc2nc(-c3ccco3)c(-c3ccco3)nc2c1`, 131% (active).
The figure for `Cc1cc(N2CCN(S(=O)(=O)c3ccc(C)c(C)c3)CC2)c2ccccc2n1` is -2.07%; for `Cc1cccn2c(=O)c3cc(C#N)c(=NC(=O)c4cccnc4)n(CC4CCCO4)c3nc12` (stereo unspecified) it is 44.1% (active).
As for `CCOC(=O)c1c(NC(=O)/C=C/c2ccco2)sc(C)c1C`, the figure is -7.18%.
As for `COc1ccc(C(=O)NCCNc2ccc([N+](=O)[O-])cn2)cc1`, the inhibition was -2.53%.
As for `NS(=O)(=O)c1cccc(NC(=O)CC23CC4CC(CC(Br)(C4)C2)C3)c1`, the figure is -1.18%; as for `CCOP1(=O)C=C(C(C)(C)C)OC1c1ccc(F)cc1` (stereo unspecified), -0.66%.
As for `COC(=O)[C@H](Cc1ccccc1)NC(=O)Nc1ccc(OC)cc1`, the figure is 2.03%; as for `O=C(CC1N=C2c3ccccc3N=C(SCc3ccccc3Cl)N2C1=O)NCc1ccco1` (stereo unspecified), 19.4%; as for `O=C(NCc1ccccn1)c1ccc2nc(-c3ccco3)c(-c3ccco3)nc2c1`, 106% (active).
The figure for `COc1ccc(O)c(/C=N/N=C/c2cccc([N+](=O)[O-])c2)c1` is 3.97%; for `Cc1ccc(Cc2cnc(NC(=O)/C(C#N)=C/c3ccc(-c4cccc([N+](=O)[O-])c4)o3)s2)cc1` it is -0.71%; for `COc1ccc(C2=CC(c3cccc(OC)c3)n3nnnc3N2)cc1` (stereo unspecified) it is 37.5%.
Take `O=C1N[C@@H](Cc2ccccc2)C(=O)N2[C@@H]3N(S(=O)(=O)c4ccc(F)cc4)c4ccccc4[C@]3(Br)C[C@@H]12`: the inhibition was 8.03%.
The figure for `CCOC(=O)c1oc2c(CN3CCN(CCO)CC3)c(O)c(CC)cc2c(=O)c1-c1nc2ccccc2s1` is -0.61%.
As for `CC(Oc1ccccc1)C(=O)Nc1c2c(nn1-c1ccccc1)CS(=O)C2` (stereo unspecified), the figure is 3.14%; as for `COc1ccccc1/C=C/C(=O)NC(=S)N1CCOCC1`, -5.3%; as for `CCCn1c(C2CCCN2c2nc(-c3ccc(C)cc3)cs2)nc2cc(Cl)c(N3CCCCC3)cc21` (stereo unspecified), 75.2% (active).
The figure for `O=C(C/C(=N\NC(=O)c1ccccc1Br)C(F)(F)F)c1cccs1` is 12.5%.
As for `CCNc1nc(N)nc(-c2cc(Cl)ccc2OC)n1`, the inhibition is -1.8%.
As for `Cc1cc2ccccc2n1CCC(=O)O`, the figure is 49.7% (active); as for `CC(C)N(C(=O)COC(=O)c1ccccc1C(=O)N1CCN(c2ccc(F)cc2)CC1)C(C)C`, 11.2%.
As for `CCCC1NC(=O)NC(C)=C1C(=O)OCC` (stereo unspecified), the figure is -0.76%; as for `CCc1nnc(SCc2cccc(F)c2)nc1CC`, 0.71%.
The figure for `CCn1c(SCc2cc(=O)n3ccsc3n2)nc2ccccc21` is 8.95%; for `Cc1cc(C)c(/C=C2\C(=O)Nc3ccccc32)[nH]1` it is 180% (active).
In the case of `Cc1ccc(S(=O)(=O)Nc2nc3ccccc3nc2N2CCc3ccccc3C2)cc1`, the inhibition is 12.7%.
In the case of `COC(=O)c1sc(C(F)(F)F)c(-c2ccccc2)c1S(=O)(=O)N(C)C`, the inhibition is 4.01%.
As for `COC(=O)c1cc(NS(=O)(=O)c2ccc3c(c2)c(=O)n(C)c(=O)n3C)cc(C(=O)OC)c1`, the figure is 3.04%; as for `COC(=O)c1sc(NC(=S)NC(=O)c2ccc(C)cc2)nc1C`, 98.3% (active); as for `Cc1cc(/C=C2\SC(=Nc3ccc(N4CCOCC4)cc3)N(C)C2=O)c(C)n1-c1cccnc1`, -2.16%.
The figure for `COc1ccc(Cl)cc1NC(=O)CCS(=O)(=O)c1cc2c(cc1C)NC(=O)CO2` is 8.54%; for `Cc1cccn2c(=O)c3cc(C#N)c(=O)n(CCCN4CCOCC4)c3nc12` it is 23.2%; for `CC(=O)Nc1cccc(C(=O)OCC(=O)c2ccc3c(c2)OCO3)c1` it is 0.4%.
As for `COC(=O)N/N=C/c1c[n+]([O-])c2ccccc2[n+]1[O-]`, the figure is 5.75%; as for `COc1cccc(Nc2ncccc2C(=O)O)c1`, 1.4%.
Consider `NS(=O)(=O)c1ccc(N=Nc2c(O)[nH]c3ccc(Br)cc23)cc1`, for which the inhibition was 44.2% (active).
The figure for `Cc1cccc(-c2c(NC(=O)c3ccco3)oc3ccc(Cl)cc3c2=O)c1` is -4.25%.
As for `CC1CCN(C(=O)c2ccc(S(=O)(=O)Cc3cc(F)ccc3F)c([N+](=O)[O-])c2)CC1`, the figure is 6.72%; as for `CCC1(C)Cc2c(sc3nc(SC)[nH]c(=O)c23)CO1` (stereo unspecified), 6.42%; as for `CCOc1ccc(NC(=O)COc2ccc(C(=O)NC3CCCc4ccccc43)cc2OC)cc1` (stereo unspecified), -23.3%.
The figure for `CC(OC(=O)c1ccccc1NCCO)C(=O)Nc1ccnn1C(C)C` (stereo unspecified) is 1.18%; for `CCOc1ccc2nc(N3CCCN(C(=O)Nc4ccccc4C)CC3)c(C#N)cc2c1` it is 48.6% (active); for `CC(=O)N1CCN(C(=O)c2cc(-c3ccc(C)o3)nc3ccccc23)CC1` it is 7.28%.
In the case of `COC(=O)CCCCCN1C(=O)NC(c2ccc(-c3ccccc3)cc2)C(C(=O)OCc2ccccc2)=C1C` (stereo unspecified), the inhibition was 6.48%.
The figure for `CC(NC(=O)CSc1nc2c(cc1C#N)CN(C)CC2)c1ccccc1` (stereo unspecified) is 45% (active).
The figure for `O=C(O)c1ccc(S(=O)(=O)N2CCOCC2)o1` is -0.62%; for `O=C(Nc1nccs1)c1cc(S(=O)(=O)N2CCOCC2)c(Cl)cc1Cl` it is 5.02%; for `Cc1ccsc1C(=O)NCCc1ccco1` it is 7.13%.
As for `CC(=O)Nc1ccc(Nc2cc(C)nc(Nc3ccc(NC(C)=O)cc3)n2)cc1`, the figure is -11.2%.
Consider `CC(=O)c1ccc(N2C(=NC(=O)C(C)C)SC3CS(=O)(=O)CC32)cc1` (stereo unspecified), for which the inhibition was 2.13%.
As for `CCOc1ncccc1C(=O)N(C)CC(=O)Nc1ccc(F)cc1`, the figure is -10.5%; as for `Cn1c(-c2ccc(C(F)(F)F)cc2)cc2onc(-c3ccccc3)c2c1=O`, 4.36%.
Regarding `Cc1cccc(OCC(=O)NCC(=O)N/N=C/c2ccc(N(C)C)cc2)c1`, the inhibition is 5.85%.
With `COc1ccc(/C(N)=N/OC(=O)CCCc2ccccc2)cc1`, the inhibition is -1.09%.
As to `O=C(CNC(=O)c1ccccc1F)c1ccc(Br)cc1`, the inhibition was -5.03%.
As to `Cc1ccc2nnn(Cc3cccc(C(C)(C)C)c3O)c2c1`, the inhibition was -0.36%.
Consider `CN1CCc2nc(SC(C(=O)O)c3ccccc3)c(C#N)c(-c3cccs3)c2C1` (stereo unspecified), for which the inhibition is 45.7% (active).
As for `COc1ccc(C2CC(c3ccc(C)cc3)Nc3nc(N)nn32)cc1` (stereo unspecified), the inhibition was -0.86%.
The figure for `C=CCN1C=C2C(=O)C(C)(OC(=O)CCc3ccccc3)C(=O)C=C2C=C1c1ccc(C#N)cc1` (stereo unspecified) is 23.9%.
As for `CC(=O)c1ccc(NC(=O)CCc2nnc3ccc(NCc4ccco4)nn23)cc1`, the inhibition is 2.1%.
The figure for `COc1ccc(OC)c2[nH]c(=O)c(CCNC(=O)C(=O)c3c[nH]c4ccccc34)cc12` is 7.82%.
On to `COC(=O)C1=C(Nc2ccc(C)cc2)C=C(C)C(C(=O)OC)C1c1ccc(F)cc1` (stereo unspecified), for which the inhibition was -0.87%.
As for `COc1cc([C@H](Cc2ccccc2)NC(C)=O)oc(=O)c1`, the figure is 59.4% (active); as for `Nc1cc(N)nc(SCC(=O)Nc2cccc(S(=O)(=O)N3CCCCC3)c2)n1`, -0.58%.
As for `Cc1cc(C)c(CN2CCN(C(=O)Cn3ccc(NC(=O)OCc4ccccc4)nc3=O)CC2)c(C)c1`, the figure is 2.72%; as for `Oc1ccc(-c2onc3ccc(Cl)cc23)cc1`, -2.01%; as for `CCNC(=S)N(CCN(CC)CC)Cc1cc2cc3c(cc2[nH]c1=O)OCCO3`, 13.5%.
Turning to `CC(C)(CNC(=O)Cc1ccc(Cl)cc1Cl)N1CCOCC1`, the inhibition was 4.7%.
As for `O=C(O)c1ccccc1N=N/C(=N/Nc1cc(S(=O)(=O)O)ccc1O)c1ccccc1`, the figure is 62% (active); as for `O=c1[nH]c2ccc(S(=O)(=O)N3CCCC3)cc2[nH]1`, 5.45%; as for `COc1ccc(CNC(=O)c2cc3c(=O)n4ccccc4nc3n(CC3CCCO3)c2=N)cc1` (stereo unspecified), 9.61%.
